Test results taken from PubChem BioAssay (NCI).
Compounds without any hit were thinned out: in the full panel of roughly 83,000, 20% have a hit.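 Percent growth is the endpoint: 0 to 100 indicates growth inhibition (40 means 60% inhibition), 0 means no net growth, and negative values indicate cell death.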 A number with no mark means an inactive call. How the source made its calls: active means growth percent below 10; inactive means the rest.

What follows are compounds tested on HL-60(TB) leukemia (assay: NCI-60 one-dose screen, 48 h (100 = growth as untreated, 0 = no growth, -100 = all killed)). Details: 10 µM unless noted.

SMILES	growth
CN(C)c1ccc(/C=c2\s/c(=C\C(=O)C(C)(C)C)[nH]c2=O)cc1	119%
COc1cccc(C(c2cc3c(cc2O)OCO3)N2CCOCC2)c1OC (stereo unspecified)	97.1%
O=C1c2ccccc2NC(n2sc3ccccc3c2=O)N1c1ccccc1 (stereo unspecified)	87.9%
O=C(Nc1cccc(C2=NCCN2)c1)c1ccc(-c2ccc(C(=O)Nc3cccc(C4=NCCN4)c3)cc2)cc1	16%
CCc1c2c(nc3ccc(OC(=O)OCc4ccc(B5OC(C)(C)C(C)(C)O5)cc4)cc13)-c1cc3c(c(=O)n1C2)COC(=O)[C@]3(O)CC	12%
COc1ccc(-n2c(N)c(-c3nc4ccccc4[nH]3)cc(C#N)c2=O)cc1	99%
